Source: the supplement of paper PMC10849652
About 8,800 targets were measured; listed, in parts, are those with a hit and a random draw of the rest. About 0.5% of all pairs of compound and target were hits. A number with no mark means an inactive call.

Legend:
Assay in all cases: log2 fold change, soluble protein after heating vs DMSO (PISA); higher = thermal stabilisation; K562 lysate, 10 uM; active = over 0.2 and 3.5 SD of the protein, either way, in both replicates (recomputed)
[1] = compound: CCN(CCCOc1ccc2c(Nc3cc(CC(=O)Nc4cccc(F)c4)[nH]n3)ncnc2c1)CCOP(=O)(O)O [barasertib]
Procedure, shortened: (§1)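 The values are log-two fold changes in thermal stability compared with solvent controls and come from duplicates. They were obtained by TMTpro 16plex LC-MS/MS, with channel sums equalised, on the supernatant after 21,000xg for 90 min. That supernatant came from crude K562 extract at 1 mg/mL protein treated with 10 μM compound for 30 min, heated for 3 min across 48°C-58°C, pooled and brought to 0.5% NP-40 at 4°C.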

[2] = compound: CCn1c(C(=O)N(C2CC2)C2CC2)cc2c3c(ncn3C)c(Nc3cc(C)n(C)n3)nc21
Procedure, shortened: as §1

[3] = compound: CN1CCN(c2nc(C3=C(c4c[nH]c5ccccc45)C(=O)NC3=O)c3ccccc3n2)CC1 [sotrastaurin]
Procedure, shortened: as §1

[4] = compound: CN1CCc2c(c3ccccc3n2Cc2ccc(C(=O)NO)cc2)C1 [Tubastatin A]
Procedure, shortened: as §1

[5] = compound: COc1cc(Nc2ncc3c(n2)-c2ccc(Cl)cc2C(c2c(F)cccc2OC)=NC3)ccc1C(=O)O [alisertib]
Procedure, shortened: as §1

[6] = compound: COc1cc2ncnc(Nc3ccc(F)c(Cl)c3)c2cc1OCCCN1CCOCC1 [gefitinib]
Procedure, shortened: as §1

[7] = compound: CCCS(=O)(=O)Nc1ccc(F)c(C(=O)c2c[nH]c3ncc(-c4ccc(Cl)cc4)cc23)c1F [vemurafenib]
Procedure, shortened: as §1

[8] = compound: CNC(=O)c1ccc(Nc2ncc(C(F)(F)F)c(NCc3nccnc3N(C)S(C)(=O)=O)n2)cc1 [defactinib]
Procedure, shortened: as §1

[9] = compound: CN1CCN(CCOc2cc(OC3CCOCC3)c3c(Nc4c(Cl)ccc5c4OCO5)ncnc3c2)CC1 [saracatinib]
Procedure, shortened: as §1

[10] = compound: CNc1nc(-c2ccc3c(N)n[nH]c3c2)cc(N2C[C@@H](C(=O)NC3CCCCC3)CC[C@H]2C)n1
Procedure, shortened: as §1

[11] = compound: CCCS(=O)(=O)Nc1ccc(F)c(C(=O)c2c[nH]c3ncc(Cl)cc23)c1F
Procedure, shortened: as §1

[12] = compound: CC[C@@H]1C(=O)N(C)c2cnc(Nc3ccc(C(=O)NC4CCN(C)CC4)cc3OC)nc2N1C1CCCC1
Procedure, shortened: as §1

[13] = compound: CC[C@@H]1C(=O)N(C)c2cnc(Nc3ccc(C(=O)N[C@H]4CC[C@H](N5CCN(CC6CC6)CC5)CC4)cc3OC)nc2N1C(C)C [volasertib]
Procedure, shortened: as §1

[14] = compound: CNC(=O)C1=CC=CC=C1NC2=NC(=NC=C2Cl)NC3=C(C=C(C=C3)N4CCOCC4)OC
Procedure, shortened: as §1

[15] = compound: COC(=O)N[C@@H](C)CNc1nccc(-c2cn(C(C)C)nc2-c2cc(Cl)cc(NS(C)(=O)=O)c2F)n1 [encorafenib]
Procedure, shortened: as §1

[16] = compound: COC(=O)[C@H](CCSC)NC(=O)C1=C(C=C(C=C1)NC[C@H](CS)N)C2=CC=CC=C2
Procedure, shortened: as §1

[17] = compound: COc1cc2nc(-c3cc(F)ccc3O)nc(N[C@@H]3CNC[C@H]3C(C)(C)O)c2cc1OC
Procedure, shortened: as §1

[18] = compound: CCn1cc(-c2ccnc3[nH]c(-c4cccc(CN(C)C)c4)cc23)c(-c2ccc(NC(=O)N(C)C)cc2)n1
Procedure, shortened: as §1

[19] = compound: CN1CCC(CNc2ccc3ncc(-c4cccc(OC(F)(F)F)c4)n3n2)CC1
Procedure, shortened: as §1

[20] = compound: CN1CC[C@H](c2c(O)cc(O)c3c(=O)cc(-c4ccccc4Cl)oc23)[C@H](O)C1 [alvocidib]
Procedure, shortened: as §1

UBAP2L isoform 1 (UniProt Q14157)
log2 fold change [1]: 0.001
log2 fold change [2]: 0.207
log2 fold change [3]: -0.105
log2 fold change [4]: -0.006
log2 fold change [5]: 0.032
log2 fold change [6]: -0.088

UCP2 (UniProt P55851)
Sequence of UniProt P55851 (P55851 whole entry, looked up): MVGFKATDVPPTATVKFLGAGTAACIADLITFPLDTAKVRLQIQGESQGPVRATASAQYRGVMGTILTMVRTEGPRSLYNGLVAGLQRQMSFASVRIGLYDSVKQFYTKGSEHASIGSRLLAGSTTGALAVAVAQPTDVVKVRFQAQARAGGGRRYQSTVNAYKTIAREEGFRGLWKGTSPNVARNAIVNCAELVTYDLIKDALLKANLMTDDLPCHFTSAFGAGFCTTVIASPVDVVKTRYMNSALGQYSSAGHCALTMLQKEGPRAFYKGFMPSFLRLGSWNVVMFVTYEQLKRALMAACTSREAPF
log2 fold change [7]: 0.09
log2 fold change [2]: -0.024
log2 fold change [3]: -0.001
log2 fold change [4]: 0.182
log2 fold change [8]: 0.096
log2 fold change [5]: 0.033
log2 fold change [6]: 0.045

TLE3 (UniProt H0YL70)
log2 fold change [9]: 0.152
log2 fold change [10]: 0.153

TASP1 (UniProt Q9H6P5)
log2 fold change [11]: 0.028
log2 fold change [1]: 0.13
log2 fold change [12]: -0.082
log2 fold change [13]: -0.02
log2 fold change [2]: -0.047
log2 fold change [9]: -0.082
log2 fold change [3]: 0.02
log2 fold change [4]: 0.087
log2 fold change [14]: -0.119
log2 fold change [10]: 0.112
log2 fold change [15]: -0.035
log2 fold change [16]: 0.103
log2 fold change [5]: -0.151
log2 fold change [17]: -0.048
log2 fold change [6]: -0.046

TJP1 (UniProt G3V1L9)
log2 fold change [7]: 0.076
log2 fold change [1]: -0.034
log2 fold change [2]: -0.021
log2 fold change [18]: 0.04
log2 fold change [19]: -0.004
log2 fold change [9]: 0.096
log2 fold change [3]: -0.046
log2 fold change [20]: -0.09
log2 fold change [4]: -0.042
log2 fold change [14]: 0.124
log2 fold change [8]: 0.241
log2 fold change [10]: 0.119
log2 fold change [5]: -0.079
log2 fold change [6]: -0.215

TNIK isoform 5 (UniProt Q9UKE5)
log2 fold change [11]: -0.118
log2 fold change [1]: 0.021
log2 fold change [13]: -0.087
log2 fold change [2]: -0.059
log2 fold change [18]: -0.051
log2 fold change [19]: -0.065
log2 fold change [9]: 0.022
log2 fold change [3]: 0.034
log2 fold change [20]: 0.012
log2 fold change [4]: -0.015
log2 fold change [10]: -0.04
log2 fold change [17]: 0.214

UBAP2 (UniProt Q5JV08)
log2 fold change [5]: -0.165
log2 fold change [6]: -0.139

U2AF1L5 (UniProt P0DN76)
log2 fold change [11]: -0.013
log2 fold change [12]: 0.027
log2 fold change [13]: -0.036
log2 fold change [2]: 0.015
log2 fold change [18]: -1.21 (active)
log2 fold change [19]: 0.389
log2 fold change [9]: -0.007
log2 fold change [20]: -0.58
log2 fold change [4]: -0.193
log2 fold change [14]: -0.044
log2 fold change [10]: -0.023
log2 fold change [15]: -0.101
log2 fold change [16]: 0.096
log2 fold change [5]: -0.045
log2 fold change [17]: -0.013
log2 fold change [6]: -0.061

TMPO isoform 2 (UniProt P42167)
log2 fold change [7]: 0.08
log2 fold change [1]: 0.185
log2 fold change [12]: 0.075
log2 fold change [9]: 0.044
log2 fold change [8]: 0.058
log2 fold change [10]: 0.186
log2 fold change [15]: -0.113
log2 fold change [16]: -0.14

TENM4 (UniProt Q6N022)
log2 fold change [11]: -0.205
log2 fold change [1]: 0.104
log2 fold change [13]: -0.069
log2 fold change [18]: 0.534 (active)
log2 fold change [19]: -0.257
log2 fold change [3]: 0
log2 fold change [20]: 0.03
log2 fold change [17]: 0.024

TXNRD2 isoform 3 (UniProt Q9NNW7)
Sequence of UniProt Q9NNW7 (Q9NNW7 whole entry, looked up): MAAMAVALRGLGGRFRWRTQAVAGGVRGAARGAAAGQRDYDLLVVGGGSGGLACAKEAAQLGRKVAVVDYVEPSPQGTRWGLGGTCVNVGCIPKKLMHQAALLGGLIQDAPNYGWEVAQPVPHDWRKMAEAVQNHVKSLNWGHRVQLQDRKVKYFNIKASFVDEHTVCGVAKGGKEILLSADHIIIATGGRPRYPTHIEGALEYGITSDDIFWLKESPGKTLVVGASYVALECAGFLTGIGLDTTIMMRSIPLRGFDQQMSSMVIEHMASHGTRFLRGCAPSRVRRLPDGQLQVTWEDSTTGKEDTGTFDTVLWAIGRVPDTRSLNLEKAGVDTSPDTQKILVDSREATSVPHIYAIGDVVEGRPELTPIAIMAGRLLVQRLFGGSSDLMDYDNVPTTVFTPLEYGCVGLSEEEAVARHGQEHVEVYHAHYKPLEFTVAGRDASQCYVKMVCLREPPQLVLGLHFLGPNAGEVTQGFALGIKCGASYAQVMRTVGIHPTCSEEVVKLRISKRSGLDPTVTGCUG
log2 fold change [2]: -0.081
log2 fold change [4]: 0.072
log2 fold change [14]: 0.194

TNFAIP3 (UniProt P21580)
Sequence of UniProt P21580 (P21580 whole entry, looked up): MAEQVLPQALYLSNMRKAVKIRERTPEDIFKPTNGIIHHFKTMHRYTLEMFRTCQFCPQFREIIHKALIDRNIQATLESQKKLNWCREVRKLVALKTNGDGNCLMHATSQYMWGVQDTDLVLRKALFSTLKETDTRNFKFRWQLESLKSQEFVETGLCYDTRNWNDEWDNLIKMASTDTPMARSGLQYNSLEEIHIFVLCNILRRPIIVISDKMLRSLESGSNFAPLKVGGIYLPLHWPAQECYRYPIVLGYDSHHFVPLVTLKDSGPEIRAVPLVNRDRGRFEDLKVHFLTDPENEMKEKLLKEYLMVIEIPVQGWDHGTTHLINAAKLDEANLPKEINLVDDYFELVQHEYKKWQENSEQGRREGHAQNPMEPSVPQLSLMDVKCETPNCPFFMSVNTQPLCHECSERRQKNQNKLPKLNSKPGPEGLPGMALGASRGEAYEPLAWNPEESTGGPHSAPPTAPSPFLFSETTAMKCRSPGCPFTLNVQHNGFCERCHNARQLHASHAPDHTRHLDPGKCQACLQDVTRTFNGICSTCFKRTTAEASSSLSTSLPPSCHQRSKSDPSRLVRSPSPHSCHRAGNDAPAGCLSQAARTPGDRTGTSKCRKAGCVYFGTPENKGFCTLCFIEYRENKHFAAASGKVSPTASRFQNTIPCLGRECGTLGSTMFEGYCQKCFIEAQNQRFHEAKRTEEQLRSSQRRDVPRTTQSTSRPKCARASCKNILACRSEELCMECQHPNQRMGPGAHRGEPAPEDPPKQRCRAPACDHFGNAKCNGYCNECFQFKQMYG
log2 fold change [11]: 0.004
log2 fold change [1]: -0.015
log2 fold change [12]: -0.412
log2 fold change [13]: -0.063
log2 fold change [2]: 0.051
log2 fold change [18]: -0.009
log2 fold change [19]: 0.017
log2 fold change [9]: 0.029
log2 fold change [3]: -0.006
log2 fold change [20]: 0.005
log2 fold change [4]: -0.076
log2 fold change [14]: 0.022
log2 fold change [10]: -0.009
log2 fold change [15]: 0.276 (active)
log2 fold change [16]: 0.228
log2 fold change [5]: 0.002
log2 fold change [17]: 0.031
log2 fold change [6]: -0.028

TMEM132A isoform 2 (UniProt Q24JP5)
log2 fold change [11]: 0.239
log2 fold change [12]: -0.078
log2 fold change [13]: -0.144
log2 fold change [2]: 0.028
log2 fold change [18]: 0.055
log2 fold change [19]: 0.3
log2 fold change [3]: 0.044
log2 fold change [20]: -0.381
log2 fold change [4]: 0.136
log2 fold change [14]: -0.097
log2 fold change [15]: -0.064
log2 fold change [16]: -0.042
log2 fold change [17]: 1.16 (active)

TCF20 (UniProt Q9UGU0)
log2 fold change [11]: -0.106
log2 fold change [1]: 0.084
log2 fold change [13]: 0.006
log2 fold change [18]: -0.02
log2 fold change [19]: -0.031
log2 fold change [9]: 0.038
log2 fold change [3]: 0.086
log2 fold change [20]: -0.017
log2 fold change [14]: 0.01
log2 fold change [10]: 0.615 (active)
log2 fold change [17]: 0.167

TTLL12 (UniProt V9GY16)
log2 fold change [7]: 0.261
log2 fold change [1]: 0.102
log2 fold change [12]: 0.227
log2 fold change [2]: -0.465
log2 fold change [18]: -0.393
log2 fold change [19]: 0.133
log2 fold change [3]: -0.175
log2 fold change [20]: 0.003
log2 fold change [4]: 0.177
log2 fold change [14]: 0.077
log2 fold change [8]: -0.095
log2 fold change [15]: -0.174
log2 fold change [16]: 0.146

TGFBR1 isoform 2 (UniProt P36897)
log2 fold change [12]: -0.005
log2 fold change [9]: 1.04 (active)
log2 fold change [14]: 0.156
log2 fold change [10]: -0.004
log2 fold change [15]: -0.017
log2 fold change [16]: 0.077

TFPT (UniProt P0C1Z6)
Sequence of UniProt P0C1Z6 (P0C1Z6 whole entry, looked up): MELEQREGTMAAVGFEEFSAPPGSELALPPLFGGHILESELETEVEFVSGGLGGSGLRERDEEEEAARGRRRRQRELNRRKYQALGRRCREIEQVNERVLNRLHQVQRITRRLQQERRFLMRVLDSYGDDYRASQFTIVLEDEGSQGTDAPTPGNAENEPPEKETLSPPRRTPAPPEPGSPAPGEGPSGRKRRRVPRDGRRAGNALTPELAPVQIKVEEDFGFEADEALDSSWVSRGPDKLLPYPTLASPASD
log2 fold change [11]: -0.019
log2 fold change [1]: 0.148
log2 fold change [13]: 0.015
log2 fold change [9]: 0.005
log2 fold change [14]: -0.041
log2 fold change [10]: 0.381 (active)
log2 fold change [17]: 0.027

TMEM154 (UniProt Q6P9G4)
Sequence of UniProt Q6P9G4 (Q6P9G4 whole entry, looked up): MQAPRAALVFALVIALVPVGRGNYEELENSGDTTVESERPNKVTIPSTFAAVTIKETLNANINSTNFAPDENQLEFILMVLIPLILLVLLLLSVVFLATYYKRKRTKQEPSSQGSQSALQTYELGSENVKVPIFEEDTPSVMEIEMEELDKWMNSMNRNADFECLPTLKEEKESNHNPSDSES
log2 fold change [12]: 0.022
log2 fold change [2]: -0.08
log2 fold change [9]: -0.036
log2 fold change [3]: 0.116
log2 fold change [4]: 0.063
log2 fold change [10]: -0.099
log2 fold change [15]: -0.015
log2 fold change [16]: 0.023

TRPM4 (UniProt Q8TD43)
Sequence of UniProt Q8TD43 (Q8TD43 whole entry, looked up): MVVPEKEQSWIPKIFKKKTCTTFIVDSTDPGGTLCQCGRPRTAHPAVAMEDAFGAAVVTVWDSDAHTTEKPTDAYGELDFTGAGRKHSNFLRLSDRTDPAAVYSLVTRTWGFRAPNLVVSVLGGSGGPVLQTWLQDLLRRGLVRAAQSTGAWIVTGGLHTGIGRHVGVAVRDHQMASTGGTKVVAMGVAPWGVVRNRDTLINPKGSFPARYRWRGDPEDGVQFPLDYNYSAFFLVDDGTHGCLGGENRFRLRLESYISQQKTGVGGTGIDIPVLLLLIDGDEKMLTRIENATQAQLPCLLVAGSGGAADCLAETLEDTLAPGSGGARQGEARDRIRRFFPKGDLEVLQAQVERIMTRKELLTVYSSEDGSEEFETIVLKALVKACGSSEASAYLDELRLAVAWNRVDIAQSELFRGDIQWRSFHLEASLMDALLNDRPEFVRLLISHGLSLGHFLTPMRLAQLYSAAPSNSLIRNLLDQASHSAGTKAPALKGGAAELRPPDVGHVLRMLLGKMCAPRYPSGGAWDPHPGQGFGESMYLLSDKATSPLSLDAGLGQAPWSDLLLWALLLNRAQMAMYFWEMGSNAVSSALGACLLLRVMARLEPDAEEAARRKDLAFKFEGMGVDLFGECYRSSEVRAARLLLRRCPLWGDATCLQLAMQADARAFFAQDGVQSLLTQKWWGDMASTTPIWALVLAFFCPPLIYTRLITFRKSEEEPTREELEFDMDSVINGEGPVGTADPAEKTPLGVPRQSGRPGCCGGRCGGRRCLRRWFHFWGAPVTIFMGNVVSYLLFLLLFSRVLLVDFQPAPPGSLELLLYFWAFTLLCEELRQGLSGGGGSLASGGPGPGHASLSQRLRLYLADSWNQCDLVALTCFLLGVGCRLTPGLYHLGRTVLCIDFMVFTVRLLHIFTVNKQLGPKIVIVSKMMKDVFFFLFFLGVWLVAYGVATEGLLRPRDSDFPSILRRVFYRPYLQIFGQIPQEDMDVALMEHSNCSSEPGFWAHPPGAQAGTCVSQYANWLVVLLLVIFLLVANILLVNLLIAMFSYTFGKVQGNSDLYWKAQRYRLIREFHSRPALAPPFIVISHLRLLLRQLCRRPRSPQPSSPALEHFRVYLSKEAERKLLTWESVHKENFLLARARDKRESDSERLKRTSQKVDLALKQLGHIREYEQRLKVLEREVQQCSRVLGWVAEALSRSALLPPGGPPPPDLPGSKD
log2 fold change [1]: 0.456
log2 fold change [2]: 0.066
log2 fold change [18]: -0.598
log2 fold change [19]: 0.156
log2 fold change [9]: 0.044
log2 fold change [3]: 0.11
log2 fold change [20]: -0.401
log2 fold change [4]: 0.053
log2 fold change [14]: -0.163
log2 fold change [10]: 0.14

TUBB4A (UniProt P04350)
log2 fold change [11]: 0.036
log2 fold change [1]: -0.006
log2 fold change [12]: 0.045
log2 fold change [13]: 0.104
log2 fold change [2]: 0.02
log2 fold change [18]: -0.09
log2 fold change [19]: 0
log2 fold change [9]: -0.033
log2 fold change [3]: -0.007
log2 fold change [20]: -0.006
log2 fold change [4]: -0.113
log2 fold change [14]: -0.029
log2 fold change [10]: 0.051
log2 fold change [15]: -0.027
log2 fold change [16]: 0.112
log2 fold change [5]: 0.021
log2 fold change [17]: -0.002
log2 fold change [6]: 0.101

UBAP2, A0A0D9SFI5
log2 fold change [3]: 0.007

TCF3 isoform 2 (UniProt P15923)
log2 fold change [2]: 0.065
log2 fold change [3]: 0.043
log2 fold change [4]: 0.055
log2 fold change [14]: 0.214

TLE3 isoform 5 (UniProt Q04726)
Sequence of UniProt Q04726 (Q04726 whole entry, looked up): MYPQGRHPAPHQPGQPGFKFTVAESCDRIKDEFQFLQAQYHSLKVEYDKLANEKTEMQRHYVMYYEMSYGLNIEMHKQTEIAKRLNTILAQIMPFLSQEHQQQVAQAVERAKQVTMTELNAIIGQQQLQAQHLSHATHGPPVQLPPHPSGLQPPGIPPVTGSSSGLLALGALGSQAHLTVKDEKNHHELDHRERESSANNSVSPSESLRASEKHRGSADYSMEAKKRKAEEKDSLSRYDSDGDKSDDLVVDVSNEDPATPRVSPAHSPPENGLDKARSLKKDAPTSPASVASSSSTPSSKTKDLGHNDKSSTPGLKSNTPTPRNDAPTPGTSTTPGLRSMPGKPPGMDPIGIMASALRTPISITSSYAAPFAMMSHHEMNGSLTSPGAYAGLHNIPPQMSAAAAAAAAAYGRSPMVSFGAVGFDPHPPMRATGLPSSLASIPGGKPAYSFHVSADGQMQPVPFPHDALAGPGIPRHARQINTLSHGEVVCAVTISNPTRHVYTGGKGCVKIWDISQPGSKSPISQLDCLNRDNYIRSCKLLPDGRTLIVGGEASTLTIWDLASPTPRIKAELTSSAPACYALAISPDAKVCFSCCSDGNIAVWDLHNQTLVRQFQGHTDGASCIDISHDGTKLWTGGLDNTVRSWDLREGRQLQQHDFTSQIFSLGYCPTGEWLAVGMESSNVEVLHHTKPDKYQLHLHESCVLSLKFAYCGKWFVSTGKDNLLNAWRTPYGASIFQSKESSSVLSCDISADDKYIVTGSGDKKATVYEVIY
log2 fold change [11]: 0.037
log2 fold change [1]: -0.176
log2 fold change [12]: 0.026
log2 fold change [13]: -0.025
log2 fold change [2]: 0.034
log2 fold change [18]: 0.101
log2 fold change [19]: 0.178
log2 fold change [9]: 0.049
log2 fold change [3]: 0.015
log2 fold change [20]: -0.153
log2 fold change [4]: -0.06
log2 fold change [14]: 0.004
log2 fold change [10]: 0.011
log2 fold change [15]: -0.02
log2 fold change [16]: 0.002
log2 fold change [5]: 0
log2 fold change [17]: 0.008
log2 fold change [6]: 0.009

TRAF7 (UniProt Q6Q0C0)
Sequence of UniProt Q6Q0C0 (Q6Q0C0 whole entry, looked up): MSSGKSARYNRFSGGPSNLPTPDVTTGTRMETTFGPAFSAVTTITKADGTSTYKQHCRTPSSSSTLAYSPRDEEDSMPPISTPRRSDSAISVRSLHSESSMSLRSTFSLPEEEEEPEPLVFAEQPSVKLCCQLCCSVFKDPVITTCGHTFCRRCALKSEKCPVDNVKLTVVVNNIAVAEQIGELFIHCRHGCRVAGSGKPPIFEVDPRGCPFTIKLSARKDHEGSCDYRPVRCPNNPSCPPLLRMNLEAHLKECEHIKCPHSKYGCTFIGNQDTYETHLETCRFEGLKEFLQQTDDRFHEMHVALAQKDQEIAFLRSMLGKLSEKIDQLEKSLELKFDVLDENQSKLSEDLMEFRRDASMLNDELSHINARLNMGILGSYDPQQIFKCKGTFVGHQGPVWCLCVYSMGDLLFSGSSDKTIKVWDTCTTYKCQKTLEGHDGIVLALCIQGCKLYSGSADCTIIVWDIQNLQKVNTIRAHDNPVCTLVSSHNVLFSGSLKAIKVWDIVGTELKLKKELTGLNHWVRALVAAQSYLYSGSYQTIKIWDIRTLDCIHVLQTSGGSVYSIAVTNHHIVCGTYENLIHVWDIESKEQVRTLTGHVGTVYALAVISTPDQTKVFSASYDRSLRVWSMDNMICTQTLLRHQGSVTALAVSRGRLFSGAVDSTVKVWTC
log2 fold change [7]: -0.07
log2 fold change [12]: 0.053
log2 fold change [2]: 0.012
log2 fold change [18]: -0.065
log2 fold change [19]: 0.191
log2 fold change [9]: 0.132
log2 fold change [3]: -0.044
log2 fold change [20]: 0.058
log2 fold change [4]: -0.008
log2 fold change [8]: 0.141
log2 fold change [10]: 0.025
log2 fold change [15]: 0.015
log2 fold change [16]: -0.11
log2 fold change [5]: -0.05
log2 fold change [6]: -0.099
